These results are taken from PubChem BioAssay (Tox21).

Assay [1] is described as follows: A CellTox Green Cytotoxicity Assay to monitor cytotoxicity in HEK293 cells - 8 hour (AID 1224884). Note: nearly all actives have a fitted effect of over 35% in size. In short, it runs like this: (§1)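 Homogeneous no-lysis format: HEK293 cell suspension mixed with CellTox Green reagent, seeded, incubated 5 h at 37 C/5% CO2, then dosed by pintool with compound in DMSO.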
The nature of assay [2]: qHTS RealTime-Glo MT Cell Viability Assay in HepG2 cells - 16 hour (AID 1224885). Note: nearly all actives have a fitted effect of over 50% in size. In short, it runs like this:
(§2)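 Luminescence read-out: viable HepG2 cells reduce a prosubstrate to a NanoLuc substrate, giving a signal proportional to live cell number. Reads taken at 0, 8, 16, 24, 32 and 40 h of compound exposure at 37 C.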
(In general: Quantitative high-throughput screening tests each substance at several concentrations.)

Assay [3] in a line: qHTS RealTime-Glo MT Cell Viability Assay in HEK293 cells - 24 hour (AID 1224886). Note: top concentration of the series differs between compounds; nearly all actives have a fitted effect of over 50% in size. A digest of the protocol: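 Nonlytic real-time viability readout: viable cells convert prosubstrate to NanoLuc substrate, giving luminescence proportional to live cell number. HEK293, 600 cells/well, compound added after 5 h, continuous culture at 37 C.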
Assay [4] is described as follows: qHTS RealTime-Glo MT Cell Viability Assay in HEK293 cells - 8 hour (AID 1224887). Note: top concentration of the series differs between compounds; nearly all actives have a fitted effect of over 50% in size. In short, it runs like this:
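Measured as luminescence from the same continuously cultured HEK293 wells at successive time points (0, 8, 16, 24, 32, 40 h) after compound addition. Reagent present from seeding; dosing at 5 h; incubation 37 C.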

Assay [5] can be described thus: A CellTox Green Cytotoxicity Assay to monitor cytotoxicity in HEK293 cells - 16 hour (AID 1224888). Note: nearly all actives have a fitted effect of over 35% in size. In short, it runs like this:
as §1

Assay [6] can be described thus: qHTS RealTime-Glo MT Cell Viability Assay in HepG2 cells - 0 hour (AID 1224889). Note: nearly all actives have a fitted effect of over 50% in size. Note: potency is the fitted concentration of half-maximal effect. In short, it runs like this: as §2
Assay [7] can be described thus: A CellTox Green Cytotoxicity Assay to monitor cytotoxicity in HepG2 cells - 8 hour (AID 1224890). Note: nearly all actives have a fitted effect of over 45% in size. In short, it runs like this: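 Fluorescent DNA-binding dye, 600 HepG2 cells/well, 5 h preincubation then compound in DMSO; same plates read at 0–40 h, 37 C.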
The nature of assay [8]: qHTS assay to identify small molecule antagonists of the estrogen receptor alpha (ER-alpha) signaling pathway using the BG1 cell line in the presence of 0.1 nM 17-beta-estradiol - cell viability counter screen (AID 1259241). Note: nearly all actives have a fitted effect of over 40% in size. Note: potency is the fitted concentration of half-maximal effect. A digest of the protocol: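 In this screen, hormone-deprived VM7Luc4E2 cells were seeded at 4,000 per well, dosed with compound and 0.1 nM estradiol final, and incubated 22 hr at 37C and 5% CO2; fluorogenic live-cell protease signal reported viability.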

A short description of assay [9]: qHTS assay to identify small molecule antagonists of the androgen receptor (AR) signaling pathway using the MDA cell line in the presence of 0.5 nM R1881 - cell viability counter screen (AID 1259242). Note: nearly all actives have a fitted effect of over 45% in size. A digest of the protocol:
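Human breast carcinoma MDA-kb2 cells, cultured without CO2, receive compounds alongside 0.5 nM (final) R1881 agonist. After 16 hr at 37C, viability is taken as live-cell protease signal.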

Assay [10] has as its target Androgen receptor (Homo sapiens) (UniProt P10275). The experiment in a line: qHTS assay to identify small molecule antagonists of the androgen receptor (AR) signaling pathway using the MDA cell line in the presence of 0.5 nM R1881 (AID 1259243). Note: nearly all actives have a fitted effect of over 50% in size. In short, it runs like this: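 Cells: MDA-kb2 (MMTV-luc). Stimulus: 0.5 nM R1881. Time: 16 hr, 37C, no CO2. Detection: ONE-Glo luminescence after 30 min at RT.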

Where “and” joins values, the source holds several entries; their conditions need not be identical. Equal entries are not always repeated. Inconclusive results are not listed. Unmarked numbers belong to inactive results. Calls of active or inactive are those of the source. Calls come from the whole dose curve; as a rule, active = well fitted curve in the direction sought with a large enough effect in the repeat runs; inconclusive = weak or mixed curves; inactive = no such curve, though single readings can be large; an effect the other way counts as inactive or inconclusive.
% is set by controls: 0 for no effect and ±100 for the full control effect.

Sequence of Androgen receptor (Homo sapiens) (P10275 whole entry, looked up): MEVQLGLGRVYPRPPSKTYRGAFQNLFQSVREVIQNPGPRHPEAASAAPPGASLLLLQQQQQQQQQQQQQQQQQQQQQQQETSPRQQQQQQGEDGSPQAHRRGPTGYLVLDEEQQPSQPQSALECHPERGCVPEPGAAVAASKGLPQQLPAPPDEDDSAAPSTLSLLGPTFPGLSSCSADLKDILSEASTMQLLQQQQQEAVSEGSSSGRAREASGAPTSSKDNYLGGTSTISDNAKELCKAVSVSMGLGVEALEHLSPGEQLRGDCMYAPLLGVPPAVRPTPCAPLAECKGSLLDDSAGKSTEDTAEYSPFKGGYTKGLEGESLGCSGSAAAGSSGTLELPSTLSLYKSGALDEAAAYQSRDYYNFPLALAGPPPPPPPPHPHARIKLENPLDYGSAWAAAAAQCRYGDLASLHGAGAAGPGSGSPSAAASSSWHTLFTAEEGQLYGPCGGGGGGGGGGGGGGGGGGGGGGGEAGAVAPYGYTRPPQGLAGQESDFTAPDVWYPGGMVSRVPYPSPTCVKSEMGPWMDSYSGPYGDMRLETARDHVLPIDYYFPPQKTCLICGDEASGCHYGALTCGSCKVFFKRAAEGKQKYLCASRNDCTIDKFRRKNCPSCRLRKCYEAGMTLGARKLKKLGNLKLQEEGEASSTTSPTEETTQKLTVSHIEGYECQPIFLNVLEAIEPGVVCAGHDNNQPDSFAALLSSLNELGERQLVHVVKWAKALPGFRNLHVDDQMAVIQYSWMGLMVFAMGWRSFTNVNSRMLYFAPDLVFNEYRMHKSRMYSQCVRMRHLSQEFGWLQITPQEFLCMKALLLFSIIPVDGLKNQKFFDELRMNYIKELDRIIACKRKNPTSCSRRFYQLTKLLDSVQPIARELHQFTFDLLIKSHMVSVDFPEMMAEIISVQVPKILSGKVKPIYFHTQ

Take `O=S1(=O)CC=CC1`: the compound was called inactive in assay [1], in assay [2], in assay [5] and in assay [9]. Further, the Potency result in assay [3], in assay [4], in [6], in assay [7] and in assay [8] was “inactive” in each case.

`Cc1cccnc1`: the result in assay [1], in assay [2], in assay [5] and in [9] was inactive. The Potency entry in assay [3], in [4], in assay [6], in [7] and in [8] was “inactive” each time.

In the case of `CC(=O)Nc1cccc(O)c1`, the outcome in [1], in assay [2], in assay [5] and in [9] was inactive. Moreover, the Potency result in assay [3], in assay [4], in [6], in assay [7] and in assay [8] was “inactive” each time.

As to `O=C(O)c1cc(O)c(O)c(O)c1`, the compound was called inactive in assay [1], in assay [2], in assay [5] and in [9]. For the same compound, the Potency entry in assay [3], in assay [4], in assay [6], in assay [7] and in assay [8] was “inactive” throughout.

Consider `C#C[C@]1(O)CC[C@H]2[C@@H]3CCC4=CC(=O)CC[C@@H]4[C@H]3CC[C@@]21C`, for which the call in assay [1], in assay [2], in assay [5] and in [9] was inactive. Besides, the Potency entry in assay [3], in [4], in assay [6], in assay [7] and in assay [8] was “inactive” in each case.

As for `O=C(O)c1ccc2c(c1)C(=O)OC2=O`, the outcome in assay [1], in assay [2], in [5] and in assay [9] was inactive. Also, the Potency entry in assay [3], in assay [4], in assay [6], in assay [7], in [8] and in assay [10] was “inactive” in each case.

For the compound `CC(=O)OCC(=O)[C@@]12N=C(C)O[C@@H]1C[C@H]1[C@@H]3CCC4=CC(=O)C=C[C@]4(C)[C@H]3[C@@H](O)C[C@@]12C`, the outcome in assay [1], in [2], in [5] and in assay [9] was inactive. Also, the Potency result in assay [3], in assay [4], in [6], in [7] and in assay [8] was “inactive” throughout.

Consider `COc1ccc(Cl)cc1C(=O)NCCc1ccc(S(=O)(=O)NC(=O)NC2CCCCC2)cc1`, for which the call in assay [1], in assay [2], in assay [5] and in [9] was inactive. In addition, the Potency result in [3], in assay [4], in assay [7] and in [8] was “inactive” in each case.

Consider `C[Si](O[Si](C)(C)C)O[Si](C)(C)C`, for which the call in assay [1], in assay [2], in assay [5] and in [9] was inactive. The Potency entry in assay [3], in assay [4], in assay [6], in assay [7], in [8] and in [10] was “inactive” each time.

As to `CC(C)c1ccc(S(=O)(=O)O)cc1`, the compound was called inactive in assay [1], in [2], in [5] and in [9]. The Potency entry in assay [3], in [6], in assay [7] and in assay [8] was “inactive” throughout.

In the case of `O=C=NCCCCCCN=C=O`, the result in assay [1], in assay [2], in [5] and in assay [9] was inactive. In addition, the Potency entry in assay [3], in assay [4], in [6], in assay [7] and in assay [8] was “inactive” in each case.

On to `CCN(CC)CCCC(C)Nc1ccnc2cc(Cl)ccc12` (stereo not drawn), for which the cytotoxicity increase in assay [1] is -10.7% [at 6.97 µM] and -2.14% [at 15.8 µM]; in assay [7] it was 3.33% [at 6.97 µM] and 10.4% [at 15.8 µM]. In assay [2], the activity change, negative = cytotoxic was 1.09% [at 6.97 µM] and -5.7% [at 15.8 µM]. Also, the activity change, negative = cytotoxicity in assay [3] is -16.8% [at 6.97 µM]; in assay [4] it was -9.86% [at 6.97 µM]; in assay [6], 3.19% [at 6.97 µM] and -4.4% [at 15.8 µM]. In [9], the viability change, negative = cytotoxic was -8.89% [at 8.39 µM].

With `O=c1[nH]c(=O)n([C@H]2C[C@H](O)[C@@H](CO)O2)cc1Br`, the call in [1], in assay [2], in assay [5] and in assay [9] was inactive. For the same compound, the Potency entry in assay [3], in assay [4], in [6], in assay [7] and in assay [8] was “inactive” each time.

As for `Cc1cccc(O)c1`, the result in assay [1], in assay [2], in assay [5] and in assay [9] was inactive. Also, the Potency result in assay [3], in assay [4], in assay [6], in [7] and in assay [8] was “inactive” throughout.

In the case of `CCCCC(CC)COC(=O)CCCCC(=O)OCC(CC)CCCC` (stereo not drawn), the outcome in [1], in [2], in assay [5] and in assay [9] was inactive. The Potency entry in assay [3], in [6], in assay [7] and in [8] was “inactive” each time.

Consider `FC(F)(F)c1ccc(Cl)c(Cl)c1`, for which the outcome in assay [1], in assay [2], in assay [5] and in assay [9] was inactive. Also, the Potency result in assay [3], in assay [4], in assay [6], in [7], in [8] and in [10] was “inactive” each time.

As for `CC(c1cc2ccccc2s1)N(O)C(N)=O` (stereo not drawn), the compound was called inactive in assay [1], in assay [2], in [5] and in assay [9]. The Potency entry in [3], in assay [4], in assay [6], in [7], in assay [8] and in assay [10] was “inactive” throughout.

For `CCC(O)OCCCOC` (stereo not drawn), the compound was classed as inactive in assay [1], in assay [2], in assay [5] and in assay [9]. For the same compound, the Potency entry in [3], in assay [4], in assay [6], in assay [7] and in assay [8] was “inactive” throughout.

`Nc1cc([N+](=O)[O-])ccc1O`: the call in [1], in [2] and in [5] was inactive. Besides, the Potency entry in [3], in assay [4], in [6], in assay [7] and in assay [10] was “inactive” in each case. Besides, the Potency in assay [8] is 48.6 µM (active).

For `CCCCCCCCCCCCOCCO`, the compound was called inactive in [1], in [2], in assay [5] and in [9]. For the same compound, the Potency result in assay [3], in assay [4], in assay [6], in assay [7], in assay [8] and in assay [10] was “inactive” throughout.

With `C=C(C)C(=O)OCCOCCOCCOC(=O)C(=C)C`, the compound was called inactive in [1], in [2], in assay [5] and in assay [9]. In addition, the Potency entry in [3], in [4], in assay [6], in [7] and in [8] was “inactive” in each case.

In the case of `OCc1cccnc1`, the compound was classed as inactive in [1], in assay [2], in [5] and in [9]. In addition, the Potency entry in assay [3], in [4], in assay [6], in assay [7] and in assay [8] was “inactive” throughout.

`C[C@H]1C[C@@H]2[C@H]([C@@H](O)C[C@@]3(C)[C@H]2CC[C@]3(O)C(=O)CO)[C@@]2(C)C=CC(=O)C=C12`: the outcome in [1], in assay [2], in assay [5] and in assay [9] was inactive. For the same compound, the Potency entry in [3], in assay [4], in assay [7], in assay [8] and in assay [10] was “inactive” each time. Besides, the Potency in [6] was 871 nM (active) and 1.9 µM (active).

Turning to `Oc1cccc2ccccc12`, the call in [1], in [2], in assay [5] and in assay [9] was inactive. Also, the Potency entry in assay [3], in assay [4], in [6], in [7] and in assay [8] was “inactive” each time.

Take `CN(C)CCC(c1ccccc1)c1ccccn1` (stereo not drawn): the compound was called inactive in [1], in [2], in assay [5] and in assay [9]. Further, the Potency entry in assay [3], in assay [6], in assay [7] and in assay [8] was “inactive” in each case.

Take `CCC(O)OC(O)CC` (stereo not drawn): the call in assay [1], in [2], in assay [5] and in assay [9] was inactive. The Potency result in assay [3], in assay [6], in assay [7] and in assay [8] was “inactive” in each case.
